Results from PubChem BioAssay (EPA / NIEHS).
Inconclusive results are not listed. Activity calls are given as the source filed them. Rule for the calls, unless noted: active = hit-call score of the fitted dose curve at least 0.9, where 1 is the maximum; inactive = score below 0.9.

Legend:
[1] = target: human RAR-related Orphan Receptor gamma (RORg), RORC (gene 6097) (UniProt P51449); assay: ATG_RORg_TRANS: Attagene TRANS-FACTORIAL HepG2 Assay for human RAR-related Orphan Receptor gamma (RORg) (AID 2283011; active = hit-call score of the fitted dose curve at least 0.9, where 1 is the maximum)
human RAR-related Orphan Receptor gamma (RORg), RORC (gene 6097), sequence (P51449 whole entry, looked up, the tested form may be a part): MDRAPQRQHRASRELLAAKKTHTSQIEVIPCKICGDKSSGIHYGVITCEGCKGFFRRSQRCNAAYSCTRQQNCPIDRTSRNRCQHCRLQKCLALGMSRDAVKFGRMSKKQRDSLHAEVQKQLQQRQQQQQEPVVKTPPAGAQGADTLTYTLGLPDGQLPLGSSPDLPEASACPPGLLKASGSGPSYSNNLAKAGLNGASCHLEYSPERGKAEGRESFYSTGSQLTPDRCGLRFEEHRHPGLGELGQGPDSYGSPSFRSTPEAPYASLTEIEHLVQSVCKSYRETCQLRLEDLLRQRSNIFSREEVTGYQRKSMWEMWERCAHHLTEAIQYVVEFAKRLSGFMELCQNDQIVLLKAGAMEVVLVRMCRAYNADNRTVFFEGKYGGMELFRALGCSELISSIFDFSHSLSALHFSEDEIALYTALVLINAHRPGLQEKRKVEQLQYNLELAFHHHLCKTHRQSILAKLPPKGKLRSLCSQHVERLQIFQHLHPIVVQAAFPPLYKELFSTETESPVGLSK
Summary of the method: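 First, HepG2 liver cells were transfected with GAL4-UAS-driven reporter constructs and the RORg-Gal4 fusion. Next, they were treated with chemical for 24 h. Finally, reporter mRNA was quantified by RT-PCR and capillary electrophoresis, with upward activity fitted against DMSO.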

[2] = target: Retinoic acid receptor RXR-alpha (Homo sapiens) (UniProt P19793); assay: ATG_RXRa_TRANS: Attagene TRANS-FACTORIAL HepG2 Assay for human Retinoid X Receptor alpha (RXRa) (AID 2283012; active = hit-call score of the fitted dose curve at least 0.9, where 1 is the maximum)
Retinoic acid receptor RXR-alpha (Homo sapiens), sequence (P19793 whole entry, looked up, the tested form may be a part): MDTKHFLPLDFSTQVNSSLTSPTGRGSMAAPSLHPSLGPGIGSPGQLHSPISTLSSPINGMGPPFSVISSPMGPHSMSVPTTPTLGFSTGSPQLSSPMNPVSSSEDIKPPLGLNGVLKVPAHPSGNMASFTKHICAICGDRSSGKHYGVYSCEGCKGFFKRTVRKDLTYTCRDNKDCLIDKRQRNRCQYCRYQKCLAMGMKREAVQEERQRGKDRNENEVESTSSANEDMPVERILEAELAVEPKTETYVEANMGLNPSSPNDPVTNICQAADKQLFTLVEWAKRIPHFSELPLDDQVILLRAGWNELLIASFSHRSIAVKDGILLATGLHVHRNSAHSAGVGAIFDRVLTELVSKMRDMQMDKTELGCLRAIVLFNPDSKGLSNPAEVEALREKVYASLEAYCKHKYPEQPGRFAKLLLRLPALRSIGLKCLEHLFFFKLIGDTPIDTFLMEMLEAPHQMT
Summary of the method: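 Measures exogenous chimeric NR-GAL4 activity in transfected HepG2 liver cells after 24 h of dosing. Induced reporter mRNA was detected by RT-PCR with capillary electrophoresis, and gain of signal was analysed against DMSO.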

[3] = read-out: E-selectin (Homo sapiens) (UniProt P16581); assay: BSK_3C_Eselectin: BioMAP Diversity Plus: 3C Assay for Eselectin Biomarker Activity (AID 2283015); details: primary human endothelial cells (HUVEC); actives raise or lower the signal
Summary of the method: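 ELISA read-out of E-selectin on endothelial monolayers after 24 h chemical treatment. Human umbilical vein primary cells served as the system, with DMSO defining baseline activity for bidirectional fitting.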

[4] = read-out: Interleukin-1 alpha (IL1a), IL1A (gene 3552); assay: BSK_BE3C_IL1a: BioMAP Diversity Plus: BE3C Assay for Interleukin-1 alpha (IL1a) Biomarker Activity (AID 2283016); details: primary human bronchial epithelial cells; actives raise or lower the signal
Summary of the method: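 Signal from IL-1a ELISA, taken 24 h after chemical dosing of human bronchial epithelial cells, is compared with DMSO as baseline using bidirectional curve fitting.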

[5] = read-out: Monocyte Chemoattractant Protein-1 (MCP1), CCL2 (gene 6347); assay: BSK_3C_MCP1: BioMAP Diversity Plus: 3C Assay for Monocyte Chemoattractant Protein-1 (MCP1) Biomarker Activity (AID 2283017); details: primary human endothelial cells (HUVEC); actives raise or lower the signal
Summary of the method: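 ELISA read-out of MCP-1 from human umbilical vein endothelial cell cultures harvested 24 h post-dosing. Gain or loss of signal was fitted relative to DMSO.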

[6] = read-out: Monocyte Chemoattractant Protein-1 (MCP1), CCL2 (gene 6347); assay: BSK_4H_MCP1: BioMAP Diversity Plus: 4H Assay for Monocyte Chemoattractant Protein-1 (MCP1) Biomarker Activity (AID 2283018); details: primary human endothelial cells (HUVEC); actives raise or lower the signal
Summary of the method: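 Endothelial cells from umbilical vein were treated with test chemical, then after 24 h MCP-1 levels were quantified by ELISA; endpoint values came from bidirectional fitting with DMSO as baseline of activity.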

[7] = read-out: Human Leukocyte Antigen - DR isotype (HLADR), HLA-DRA (gene 3122); assay: BSK_3C_HLADR: BioMAP Diversity Plus: 3C Assay for Human Leukocyte Antigen - DR isotype (HLADR) Biomarker Activity (AID 2283019); details: primary human endothelial cells (HUVEC); actives raise or lower the signal
Summary of the method: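 ELISA readout of surface HLA-DR on human umbilical vein endothelium, taken 24 h after chemical treatment. Gain- and loss-of-signal were both fitted relative to DMSO.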

[8] = read-out: Interleukin-8 (IL8), CXCL8 (gene 3576); assay: BSK_3C_IL8: BioMAP Diversity Plus: 3C Assay for Interleukin-8 (IL8) Biomarker Activity (AID 2283020); details: primary human endothelial cells (HUVEC); actives raise or lower the signal
Summary of the method: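 Endothelial primary cells of human umbilical vein origin are dosed with chemical; after 24 h the IL-8 biomarker is measured by ELISA, and concentration–response is fitted in both directions versus DMSO.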

[9] = target: human Thyroid Receptor alpha (THRa1), THRA (gene 7067) (UniProt P10827); assay: ATG_THRa1_TRANS: Attagene TRANS-FACTORIAL HepG2 Assay for human Thyroid Receptor alpha (THRa1) (AID 2283014; active = hit-call score of the fitted dose curve at least 0.9, where 1 is the maximum)
human Thyroid Receptor alpha (THRa1), THRA (gene 7067), sequence (P10827 whole entry, looked up, the tested form may be a part): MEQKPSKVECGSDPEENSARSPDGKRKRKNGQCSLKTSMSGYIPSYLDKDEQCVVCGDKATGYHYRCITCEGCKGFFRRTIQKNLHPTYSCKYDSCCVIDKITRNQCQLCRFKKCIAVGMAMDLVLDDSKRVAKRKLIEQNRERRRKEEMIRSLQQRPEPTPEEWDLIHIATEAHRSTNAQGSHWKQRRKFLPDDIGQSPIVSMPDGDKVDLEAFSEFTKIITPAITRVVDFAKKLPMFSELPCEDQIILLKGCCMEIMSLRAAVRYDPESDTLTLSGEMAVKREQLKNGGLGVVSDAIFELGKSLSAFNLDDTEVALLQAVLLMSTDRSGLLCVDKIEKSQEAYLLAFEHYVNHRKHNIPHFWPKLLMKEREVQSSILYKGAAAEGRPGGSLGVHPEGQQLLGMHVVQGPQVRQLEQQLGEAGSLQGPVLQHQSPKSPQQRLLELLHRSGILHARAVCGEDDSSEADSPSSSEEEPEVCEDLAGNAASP
Summary of the method: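 Reporter transcript induction, read by capillary electrophoresis of 6-FAM-labelled RT-PCR products, reflects activity of a transfected THRa1-Gal4 fusion in HepG2 liver cells. Cells were dosed for 24 h; activity was fitted in the positive direction against DMSO.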

[10] = target: human Retinoid X Receptor beta (RXRb), RXRB (gene 6257) (UniProt P28702); assay: ATG_RXRb_TRANS: Attagene TRANS-FACTORIAL HepG2 Assay for human Retinoid X Receptor beta (RXRb) (AID 2283013; active = hit-call score of the fitted dose curve at least 0.9, where 1 is the maximum)
human Retinoid X Receptor beta (RXRb), RXRB (gene 6257), sequence (P28702 whole entry, looked up, the tested form may be a part): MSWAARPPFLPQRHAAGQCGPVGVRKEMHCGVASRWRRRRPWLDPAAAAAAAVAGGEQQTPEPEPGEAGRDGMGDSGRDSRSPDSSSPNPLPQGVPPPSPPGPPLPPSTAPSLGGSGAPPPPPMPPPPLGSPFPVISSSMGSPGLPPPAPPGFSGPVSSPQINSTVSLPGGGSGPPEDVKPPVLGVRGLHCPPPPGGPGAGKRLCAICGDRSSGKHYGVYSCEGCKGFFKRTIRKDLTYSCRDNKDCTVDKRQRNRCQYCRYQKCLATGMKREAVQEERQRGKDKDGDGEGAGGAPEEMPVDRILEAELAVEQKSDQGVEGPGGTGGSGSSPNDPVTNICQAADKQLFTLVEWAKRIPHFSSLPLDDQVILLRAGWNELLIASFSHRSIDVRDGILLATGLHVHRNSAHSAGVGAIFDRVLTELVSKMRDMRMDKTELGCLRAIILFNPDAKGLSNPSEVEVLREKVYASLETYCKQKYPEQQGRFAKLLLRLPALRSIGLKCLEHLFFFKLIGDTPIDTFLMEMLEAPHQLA
Summary of the method: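 Chimeric receptor-Gal4 activity was assessed in transiently transfected human HepG2 cells after 24 h exposure. Transcripts from GAL4-UAS reporters were quantified by fluorescent RT-PCR and capillary electrophoresis, with DMSO as negative control and baseline.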

Measured: AC50

E-selectin (Homo sapiens), sequence (P16581 whole entry, looked up): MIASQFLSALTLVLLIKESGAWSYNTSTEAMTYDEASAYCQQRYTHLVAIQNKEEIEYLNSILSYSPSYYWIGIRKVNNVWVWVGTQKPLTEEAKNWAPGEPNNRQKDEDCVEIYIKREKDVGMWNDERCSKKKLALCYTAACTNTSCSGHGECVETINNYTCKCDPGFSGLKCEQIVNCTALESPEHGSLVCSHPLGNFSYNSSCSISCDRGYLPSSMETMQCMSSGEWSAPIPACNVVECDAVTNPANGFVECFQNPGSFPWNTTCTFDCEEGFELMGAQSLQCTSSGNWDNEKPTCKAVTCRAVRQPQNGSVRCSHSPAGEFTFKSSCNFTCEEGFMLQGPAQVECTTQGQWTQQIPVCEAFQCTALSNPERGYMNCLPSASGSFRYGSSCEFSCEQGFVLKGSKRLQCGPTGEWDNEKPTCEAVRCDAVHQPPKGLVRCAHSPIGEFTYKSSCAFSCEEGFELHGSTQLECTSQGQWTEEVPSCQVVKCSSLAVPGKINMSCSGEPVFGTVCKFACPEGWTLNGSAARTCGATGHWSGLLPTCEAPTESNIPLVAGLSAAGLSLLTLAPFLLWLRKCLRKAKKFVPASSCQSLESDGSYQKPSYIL

CCOc1cc(C(C)(C)C)ccc1C1COC(c2c(F)cccc2F)=N1 (centres undefined)
active: [3] 18.9 µM | [5] 27.6 µM | [6] 18.5 µM | [7] 29.8 µM | [8] 23.9 µM
inactive: [1] | [2] | [4]

CC(C)N1C(=O)c2ccccc2NS1(=O)=O
not listed: [4] | [9] | [10]
inactive: all other assays above

Cc1nc(N(C)C)nc(OC(=O)N(C)C)c1C
not listed: [4] | [10]
inactive: all other assays above

CCCCOCN(C(=O)CCl)c1c(CC)cccc1CC
inactive: [2] | [9]
active: [3] 19.3 µM | [5] 30.2 µM | [6] 25.6 µM | [7] 31 µM | [8] 34.5 µM

CC(C)NC(=O)N1CC(=O)N(c2cc(Cl)cc(Cl)c2)C1=O
inactive: [2] | [5] | [6] | [7] | [8]

CC1(C)C(C(=O)OC(C#N)c2cccc(Oc3ccccc3)c2)C1(C)C (centres undefined)
inactive: [9] | [3] | [4] | [6] | [7] | [8]

CCCC(=NOCC)C1=C(O)CC(CC(C)SCC)CC1=O (centres undefined)
not listed: [1] | [9] | [10]
inactive: all other assays above

CCOP(=S)(OCC)Oc1nc(Cl)n(C(C)C)n1
not listed: [2] | [4] | [10]
inactive: all other assays above

O=C1C2CC=CCC2C(=O)N1SC(Cl)(Cl)Cl (centres undefined)
active: [4] 11.2 µM | [7] 36.7 µM
not listed: [1] | [10]
inactive: all other assays above

COC(=O)NS(=O)(=O)c1ccc(N)cc1
inactive: [1] | [3] | [5] | [6] | [7] | [8]

CC(C)Nc1nc(Cl)nc(NC(C)C)n1
not listed: [1] | [10]
inactive: all other assays above

Cc1cc(C)nc(Nc2ccccc2)n1
active: [7] 16.6 µM
not listed: [1] | [10]
inactive: all other assays above

N#Cc1c(Cl)cccc1Cl
active: [7] 3.97 µM
not listed: [1] | [4] | [10]
inactive: all other assays above

COc1ccc(-c2ccccc2)cc1NNC(=O)OC(C)C
not listed: [1] | [9] | [10]
inactive: all other assays above

Cn1c(-c2ccccc2)cc(-c2ccccc2)[n+]1C
active: [3] 1.56 µM | [5] 5.41 µM | [7] 2.89 µM
inactive: [6] | [8]

CC1(C)CCC(=Cc2ccc(Cl)cc2)C1(O)Cn1cncn1 (centres undefined)
active: [7] 5.3 µM
inactive: [2] | [3] | [5] | [6] | [8]

CC(C)=CC1C(C(=O)OCc2coc(Cc3ccccc3)c2)C1(C)C (centres undefined)
active: [3] 8.92 µM | [5] 10.4 µM | [7] 7.53 µM | [8] 9.03 µM
inactive: [2] | [9] | [4] | [6]

Nc1c(Cl)c(F)nc(OCC(=O)O)c1Cl
inactive: [2] | [3] | [5] | [6] | [7] | [8]

COCC(=O)N(c1c(C)cccc1C)C(C)C(=O)OC (centres undefined)
inactive: [2] | [3] | [5] | [6] | [7] | [8]

O=C(O)c1c(Cl)ccc2cc(Cl)cnc12
inactive: [9] | [3] | [5] | [6] | [7] | [8]

CC(C)(C)C(=O)C(Oc1ccc(Cl)cc1)n1cncn1 (centres undefined)
active: [7] 31.4 µM
not listed: [1] | [4] | [10]
inactive: all other assays above

C=CCOC(=O)C(C)(C)OC(=O)c1cc(-n2c(=O)cc(C(F)(F)F)n(C)c2=O)ccc1Cl
active: [7] 14.7 µM
not listed: [1] | [4] | [10]
inactive: all other assays above

CCOC(=O)C(C)OC(=O)c1cc(Oc2ccc(C(F)(F)F)cc2Cl)ccc1[N+](=O)[O-] (centres undefined)
active: [5] 10.6 µM | [6] 6.5 µM | [7] 3.97 µM
not listed: [1] | [2]
inactive: all other assays above

COC(=O)c1c(C(F)F)nc(C(F)(F)F)c(C2=NCCS2)c1CC(C)C
active: [6] 17.6 µM | [7] 25.2 µM
inactive: [2] | [3] | [5] | [8]

COC(=O)NC(=S)Nc1ccccc1NC(=S)NC(=O)OC
active: [3] 5.15 µM | [6] 5.32 µM | [7] 14.2 µM
not listed: [1] | [10]
inactive: all other assays above

COP(=S)(OC)SCn1nnc2ccccc2c1=O
active: [7] 30.2 µM
not listed: [2] | [4] | [10]
inactive: all other assays above

CCNP(=S)(OC)O/C(C)=C/C(=O)OC(C)C (centres undefined)
inactive: [1] | [3] | [5] | [6] | [7] | [8]

CCCCC(C#N)(Cn1cncn1)c1ccc(Cl)cc1 (centres undefined)
not listed: [2] | [9] | [10]
inactive: all other assays above

COCc1cnc(C2=NC(C)(C(C)C)C(=O)N2)c(C(=O)O)c1 (centres undefined)
not listed: [1]
inactive: all other assays above

CN/C(=N\[N+](=O)[O-])NCc1cnc(Cl)s1
inactive: [9] | [3] | [5] | [6] | [7] | [8]

COP(=S)(OC)Oc1ccc([N+](=O)[O-])c(C)c1
inactive: [9] | [3] | [6] | [8]
active: [5] 30.8 µM | [7] 20 µM

COCC(C)N(C(=O)CCl)c1c(C)csc1C (centres undefined)
not listed: [2] | [10]
inactive: all other assays above

COc1cc(Cl)c(OC)cc1Cl
not listed: [1] | [10]
inactive: all other assays above

N#CN=C1SCCN1Cc1ccc(Cl)nc1
inactive: [2] | [3] | [5] | [6] | [7] | [8]

CO/N=C(/C1=NOCCO1)c1ccccc1Oc1ncnc(Oc2ccccc2Cl)c1F
inactive: [1] | [9] | [4]
active: [3] 6.21 µM | [5] 20.1 µM | [7] 9.24 µM | [8] 20 µM

OC(c1ccc(Cl)cc1)(c1ccc(Cl)cc1)C(Cl)(Cl)Cl
inactive: [2]
active: [3] 13.8 µM | [5] 29.3 µM | [6] 13.8 µM | [7] 12 µM | [8] 15.3 µM

Clc1nc(Cl)nc(Nc2ccccc2Cl)n1
not listed: [1] | [4] | [10]
inactive: all other assays above

Cc1ccc(N=CN(C)C=Nc2ccc(C)cc2C)c(C)c1
active: [3] 33 µM | [4] 35.1 µM | [5] 36 µM | [6] 31.4 µM | [7] 33 µM | [8] 31.6 µM

Nc1cnn(-c2ccccc2)c(=O)c1Cl
not listed: [1] | [10]
inactive: all other assays above
